Test results published in PubChem BioAssay (NCATS).
Records with an inconclusive call do not appear. Activity calls are given as the source filed them. Calls come from the whole dose curve; as a rule, active = well fitted curve in the direction sought with a large enough effect; inconclusive = small, poorly fitted or top-dose-only effect, or another doubt; inactive = no such curve, though single readings can be large; an effect the other way counts as inactive or inconclusive.

Key:
[1] = qHTS of pediatric cancer cell lines to identify multiple opportunities for drug repurposing: Primary screen for RD cells (AID 1347104); note: nearly all actives have a fitted effect of over 55% in size
How it was run: (§1)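 Cells plated at 500-1,000/well in growth medium, compounds added after 5 h. MIPE tested at 11 points (from 0.78 nM), NPC at 8 points (from 0.59 nM). CellTiter-Glo luminescence after 48 h; concentration-response curves from primary screen.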

[2] = qHTS of pediatric cancer cell lines to identify multiple opportunities for drug repurposing: Primary screen for MG 63 (6-TG R) cells (AID 1347105); note: nearly all actives have a fitted effect of over 50% in size
How it was run: as §1

[3] = qHTS of pediatric cancer cell lines to identify multiple opportunities for drug repurposing: Primary screen for control Hh wild type fibroblast cells (AID 1347106);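 note: series mostly up to about 46 µM; a drop in luminescence marks cytotoxicity and a rise apparent proliferation; nearly all actives have a fitted effect of over 55% in size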
How it was run: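 Cells (500-1,000/well) in growth media were settled 5 h at 37 degrees C, then given compounds for 48 h. Viability was read as CellTiter-Glo luminescence. Primary runs used MIPE at 11 points (0.78 nM-46 µM) and NPC at 8 points (0.59 nM-46 µM); follow-ups used 11 points.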

[4] = qHTS of pediatric cancer cell lines to identify multiple opportunities for drug repurposing: Primary screen for Rh30 cells (AID 1347107); note: series mostly up to about 46 µM; nearly all actives have a fitted effect of over 75% in size
How it was run: (§2)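 Cells (500-1,000/well) rested 5 h, then received compounds for 48 h; metabolically active cells were measured by CellTiter-Glo luminescence. Final concentrations spanned up to 46 µM (MIPE, 11-point) or 0.59 nM-46 µM (NPC, 8-point) in primary screens, 11-point in follow-ups.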

[5] = qHTS of pediatric cancer cell lines to identify multiple opportunities for drug repurposing: Primary screen for Rh41 cells (AID 1347108);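 note: series mostly up to about 46 µM; luminescence drop marks cytotoxic hits; nearly all actives have a fitted effect of over 70% in size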
How it was run: as §1

[6] = qHTS of pediatric cancer cell lines to identify multiple opportunities for drug repurposing: Confirmatory screen for NB1643 cells (AID 1347109); note: nearly all actives have a fitted effect of over 45% in size
How it was run: as §2

[7] = qHTS of pediatric cancer cell lines to identify multiple opportunities for drug repurposing: Confirmatory screen for A673 cells (AID 1347110);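 note: cells exposed to compound for 48 h before the viability read; nearly all actives have a fitted effect of over 65% in size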
How it was run: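 Forty-eight-hour viability assay. Follow-up compounds ran at 11-point dilutions; positive control bortezomib at 2.3 uM final, neutral control DMSO.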

[8] = qHTS of pediatric cancer cell lines to identify multiple opportunities for drug repurposing: Confirmatory screen for SK-N-MC cells (AID 1347111);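 note: cells exposed to compound for 48 h before the readout; nearly all actives have a fitted effect of over 70% in size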
How it was run: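 Seed 500-1,000 cells/well; rest 5 h at 37 degrees C. Pin-transfer compounds, 11-point titration. Incubate 48 h. Add CellTiter-Glo, 15 min RT, read luminescence.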

[9] = qHTS of pediatric cancer cell lines to identify multiple opportunities for drug repurposing: Confirmatory screen for BT-12 cells (AID 1347112); note: nearly all actives have a fitted effect of over 55% in size
How it was run: as §2

[10] = qHTS of pediatric cancer cell lines to identify multiple opportunities for drug repurposing: Confirmatory screen for DAOY cells (AID 1347114); note: nearly all actives have a fitted effect of over 65% in size
How it was run: (§3)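 Viability measured as metabolically active cells via CellTiter-Glo luminescence following 48 hours of compound exposure, 11-point dilutions in confirmatory testing. 500-1,000 cells/well plated 5 hours before dosing; controls were DMSO and 2.3 µM bortezomib.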

[11] = qHTS of pediatric cancer cell lines to identify multiple opportunities for drug repurposing: Confirmatory screen for NB-EBc1 cells (AID 1347115);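 note: cells exposed to compound for 48 h before the viability read; nearly all actives have a fitted effect of over 45% in size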
How it was run: as §2

[12] = qHTS of pediatric cancer cell lines to identify multiple opportunities for drug repurposing: Confirmatory screen for SJ-GBM2 cells (AID 1347116); note: nearly all actives have a fitted effect of over 60% in size
How it was run: as §3

[13] = qHTS of pediatric cancer cell lines to identify multiple opportunities for drug repurposing: Confirmatory screen for BT-37 cells (AID 1347117); note: nearly all actives have a fitted effect of over 55% in size
How it was run: as §2

[14] = qHTS of pediatric cancer cell lines to identify multiple opportunities for drug repurposing: Confirmatory screen for TC32 cells (AID 1347118);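 note: cells exposed to compound for 48 h before the read; nearly all actives have a fitted effect of over 65% in size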
How it was run: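 Measured quantity: luminescence from CellTiter-Glo, reflecting metabolically active TC32 cells following 48 h of compound. Curves came straight from multi-point titrations, with 8 or 11 points in primary and 11 in confirmatory screening.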

[15] = qHTS of pediatric cancer cell lines to identify multiple opportunities for drug repurposing: Confirmatory screen for control Hh wild type fibroblast cells (AID 1347121); note: nearly all actives have a fitted effect of over 70% in size
How it was run: as §2

[16] = qHTS of pediatric cancer cell lines to identify multiple opportunities for drug repurposing: Confirmatory screen for U-2 OS cells (AID 1347122); note: nearly all actives have a fitted effect of over 65% in size
How it was run: as §2

[17] = qHTS of pediatric cancer cell lines to identify multiple opportunities for drug repurposing: Confirmatory screen for Rh41 cells (AID 1347123);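 note: potency is the fitted concentration of half-maximal effect; 48 h compound exposure; nearly all actives have a fitted effect of over 60% in size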
How it was run: as §2

Measured: Potency

CC[N+]1(CC)CCC(=C(c2ccccc2)c2ccccc2)C1C (stereo not given)
inactive: [1] | [2] | [3] | [4]

Nc1nc(=O)n([C@@H]2O[C@H](CO)[C@@H](O)[C@@H]2F)cc1I
inactive: [1] | [2] | [3] | [4] | [5]

CO[C@@H]1[C@@H](O[C@@H]2O[C@H](C)[C@@H](O[C@H]3C[C@@](C)(O)[C@@H](O)[C@H](C)O3)[C@H](N(C)C)[C@H]2O)[C@@H](CC=O)C[C@@H](C)[C@@H](O[C@@H]2CC[C@H](N(C)C)[C@@H](C)O2)/C=C/C=C/C[C@@H](C)OC(=O)C[C@H]1OC(C)=O
inactive: [1] | [2] | [3] | [4] | [5]

CCCCCOc1ccc(C2SC(=O)NC2=O)cc1OCC (stereo not given)
inactive: [1] | [2] | [3] | [4] | [5]

Cc1nc(C2CCCCC2)c(-c2ccc(S(N)(=O)=O)c(F)c2)o1
inactive: [1] | [2] | [3] | [4] | [5]

O=c1[nH]c(=O)n([C@H]2O[C@H](CO)[C@@H](O)[C@@H]2O)cc1/C=C\Br
inactive: [1] | [2] | [3] | [4] | [5]

CCOC(=O)OCC/C(SC(=O)OCC)=C(\C)N(C=O)Cc1cnc(C)nc1N
inactive: [1] | [2] | [3] | [4]

OCCOCCN1CCN(C(c2ccccc2)c2ccc(Cl)cc2)CC1 (stereo not given)
inactive: [1] | [2] | [3] | [4] | [5]

NC(=O)NS(=O)(=O)c1ccc(Cl)cc1
inactive: [1] | [2] | [3] | [4] | [5]

CC(Oc1c(Cl)cccc1Cl)C1=NCCN1 (stereo not given)
inactive: [1] | [2] | [3] | [4] | [5]

CC1(C)O[C@@H]2C[C@H]3[C@@H]4C[C@H](F)C5=CC(=O)C=C[C@]5(C)[C@@]4(F)[C@@H](O)C[C@]3(C)[C@]2(C(=O)CO)O1
inactive: [1] | [2] | [3] | [4] | [5]

CCOC(=O)N1CCC(n2c(=O)[nH]c3cc(Cl)ccc32)CC1
inactive: [1] | [2] | [3] | [4]

Clc1ccc2c(c1)Nc1ccccc1S2
inactive: [1] | [2] | [3] | [4] | [5]

CC[N+](CC)(CC)CCOC(=O)C(C1CCCC1)C1CCCC1
inactive: [1] | [2] | [3] | [4] | [5]

Cc1oc(-c2ccccc2)nc1CCC(=O)c1ccc(CC2SC(=O)NC2=O)cc1 (stereo not given)
inactive: [1] | [2] | [3] | [4] | [5]

c1ccc2c(c1)CCc1ccccc1N2
inactive: [1] | [2] | [3] | [4] | [5]

C=CCOc1cc(Cl)ccc1C(=O)NCCN(CC)CC
inactive: [1] | [2] | [3] | [4] | [5]

O=C(OCCN1CCOCC1)c1cccnc1Nc1cccc(C(F)(F)F)c1
inactive: [1] | [2] | [3] | [4] | [5]

CCCCCCCC(=O)[O-].CCCCCCCC(=O)[O-].[Zn+2]
inactive: [1] | [2] | [3] | [4] | [5]

CC1(C)O[C@@H]2C[C@H]3[C@@H]4CCC5=CC(=O)C=C[C@]5(C)[C@@]4(F)[C@@H](O)C[C@]3(C)[C@]2(C(=O)CO)O1
inactive: [1] | [2] | [3] | [4] | [5]

CCN1CCN(c2cc(-c3ccc(F)cc3)c3c(n2)CCCCCC3)CC1
inactive: [1] | [2] | [3] | [4] | [5]

COC(=O)c1cc(Cl)ccc1NS(=O)(=O)C(F)(F)F
inactive: [1] | [2] | [3] | [4] | [5]

O=C1Nc2cc(Cl)ccc2Oc2ccccc21
inactive: [1] | [2] | [3] | [4] | [5]

CC(C)Cc1ccc(C(C)C(=O)OCc2ccccn2)cc1 (stereo not given)
inactive: [1] | [2] | [3] | [4] | [5]

CN1C(CSCC(F)(F)F)Nc2cc(Cl)c(S(N)(=O)=O)cc2S1(=O)=O (stereo not given)
inactive: [1] | [2] | [3] | [4] | [5]

O=C(c1cc(O)c(O)c(O)c1)c1ccc(O)c(O)c1O
inactive: [1] | [2] | [3] | [4] | [5]

O=c1[nH]c2ccccc2c(=O)n1CCCl
inactive: [1] | [2] | [3] | [4]

CCOC(=O)c1ccc(O)c(O)c1
inactive: [1] | [2] | [3] | [4] | [5]

CSCC[C@H](NC(=O)[C@H](Cc1c[nH]c2ccccc12)NC(=O)CCNC(=O)OC(C)(C)C)C(=O)N[C@@H](CC(=O)O)C(=O)N[C@@H](Cc1ccccc1)C(N)=O
inactive: [1] | [2] | [3] | [4] | [5]

Nc1c(I)cc(I)c(C(=O)N(CCC(=O)O)c2ccccc2)c1I
inactive: [1] | [2] | [3] | [4] | [5]

NC(=O)NC1N=C([O][Al])NC1=O (stereo not given)
inactive: [1] | [2] | [3] | [4] | [5]

N#CSCC(=O)O
inactive: [1] | [2] | [3] | [4] | [5]

CCc1cc2cc(OC)c(OC)cc2c(Cc2ccccc2)n1
active: [17] 18.5 µM
inactive: all other assays above

Cc1sccc1Br
inactive: [1] | [2] | [4] | [5]

CN(C)[C@@H]1C(=O)C(C(N)=O)=C(O)[C@@]2(O)C(=O)C3=C(O)c4c(O)cccc4C[C@H]3C[C@@H]12
inactive: [1] | [2] | [3] | [4] | [5]

CN1C(=O)c2ccccc2C1=O
inactive: [1] | [2] | [3] | [4] | [5]

C/C=C(/C(=C/C)c1ccc(OC(C)=O)cc1)c1ccc(OC(C)=O)cc1
inactive: [1] | [3] | [4] | [5]

CCC(C(=O)OCCN1CCOC(c2ccccc2)C1C)c1ccccc1 (stereo not given)
inactive: [1] | [3] | [4] | [5]
